Source: PubChem BioAssay (Tox21)
Inconclusive results are not listed. Calls of active or inactive are those of the source. The call rests on the fitted dose curve; in most records, active means well fitted cell-killing curve with a large enough effect in the repeat runs; inconclusive means weak or mixed curves, or effect the other way; inactive means flat fitted curve, though single readings scatter.

experiment: qHTS RealTime-Glo MT Cell Viability Assay in HepG2 cells - 40 hour (AID 1224870); details: RealTime-Glo luminescence; series mostly up to 76.8 µM; activity change, negative = cytotoxic: at the top concentration; further: nearly all actives have a fitted effect of over 50% in size
Text: National Center for Advancing Translational Sciences [NCATS]
NIH Chemical Genomics Center [NCGC]
U.S. Environmental Protection Agency [EPA]
National Institutes of Environmental Health Sciences [NIEHS]
National Toxicology Program [NTP]
U.S. Food and Drug Administration [FDA]
Measure of cell viability is critical in the cell-base assay. Analysis of cell viability is necessary for the characterization of cell responses to cytotoxic drugs and environmental stress. A RealTime-Glo MT Cell Viability Assay to monitor cell viability in real time of continues cell culture during 40 hours of compound treatment was used to screen Tox21 10K library compounds in HepG2 cells. The RealTime-Glo MT Cell Viability Assay is a nonlytic, homogeneous, bioluminescent method to measure cell viability in real time using a simple, plate-based method. The assay involves adding NanoLuc luciferase and a cell-permeant prosubstrate to cells in culture. Viable cells reduce the proprietary prosubstrate to generate a substrate for NanoLuc luciferase. This substrate diffuses from cells into the surrounding culture medium, where it is rapidly used by the NanoLuc Enzyme to produce a luminescent signal. The signal correlates with the number of viable cells, making the assay well suited for cytotoxicity studies.
Tox21 Assay Protocol Summary:
The mixture of HepG2 cell suspension and reagents were dispensed at 600cells/6 ul/well in 1536-well tissue culture treated black solid bottom plates using a Multidrop dispenser. After the assay plates were incubated at a 37 C/5% CO2 incubator for 5 hours, 23 nL of compounds dissolved in DMSO, positive and negative controls was transferred to the assay plate by a pintool work station. The plates were incubated at 37 C for 40 hours. The luminescence intensity were measured at 0h, 8h, 16h, 24h, 32h and 40h time points using ViewLux plate reader during compound treatment.
On the % scale 0 is the no-effect control and ±100 the full control effect.

Compound | activity change, negative = cytotoxic
COc1ccc2nc(SCc3ncc(C)c(OC)c3C)[nH]c2c1 | -1.95% [at 35.3 µM] (inactive)
CC(C)NCC(O)COc1ccc(COCCOC(C)C)cc1 (stereo not given) | 1.62% [at 35.3 µM] (inactive)
CNS(=O)(=O)CCc1ccc2[nH]cc(C3CCN(C)CC3)c2c1 | -6.89% [at 35.3 µM] (inactive)
O=Cc1ccc(Cl)c(Cl)c1 | 3.57% (inactive)
CCOC(=O)c1ccc(OC(=O)CCCCCN=C(N)N)cc1 | -5.05% [at 35.3 µM] (inactive)
OCCC(F)(F)C(F)(F)C(F)(F)C(F)(F)C(F)(F)C(F)(F)C(F)(F)C(F)(F)F | 10.2% (inactive)
CC(=O)Nc1cccc(C)c1 | 1.17% (inactive)
c1ccc2c(c1)ccc1c3ccccc3ccc21 | -4.77% [at 35.3 µM] (inactive)
C[C@@H]1O[C@@H](O[C@@H]2[C@@H](O)[C@H](OCCc3ccc(O)c(O)c3)O[C@H](CO[C@@H]3O[C@H](CO)[C@@H](O)[C@H](O)[C@H]3O)[C@H]2OC(=O)/C=C/c2ccc(O)c(O)c2)[C@H](O)[C@H](O)[C@H]1O | -2.13% (inactive)
CCC(C=O)CC | -1.38% (inactive)
CCCCCCCCCCCCCC | 4.13% (inactive)
CCCCCCCCC1CCC(=O)O1 (stereo not given) | 1.04% (inactive)
Nc1ccc2cc(S(=O)(=O)O)cc(O)c2c1 | -4.58% (inactive)
CCCC(=O)C(C)=O | 1.1% (inactive)
CC(C)CCCCOC(=O)c1ccccc1C(=O)OCCCCC(C)C | -9.24% (inactive)
COc1ccc(C2CNC(=O)C2)cc1OC1CCCC1 (stereo not given) | -4.76% [at 35.3 µM] (inactive)
CC(C)(C)c1cc(CCC(=O)NN)cc(C(C)(C)C)c1O | 0.687% (inactive)
O=C(NCCc1c[nH]c2ccccc12)c1cccnc1 | 1.14% [at 35.3 µM] (inactive)
COC(=O)[C@@H]1[C@H]2C[C@H]3c4[nH]c5ccccc5c4CCN3C[C@@H]2CC[C@@H]1O | -1.01% [at 35.3 µM] (inactive)
CC1(C)S[C@@H]2[C@H](N=CN3CCCCCC3)C(=O)N2[C@H]1C(=O)O | 3.93% [at 35.3 µM] (inactive)

Compound | activity change, negative = cytotoxic
COC(=O)c1ccccc1C(=O)c1ccc(OCCN2CCCCC2)cc1 | -0.457% [at 35.3 µM] (inactive)
CC(C)=O | 22.9% (inactive)
Cc1cccc(C)c1OCC(C)N (stereo not given) | -2.61% [at 35.3 µM] (inactive)
COP(=O)(OC)OC(c1ccc(Cl)cc1)P(=O)(OC)OC (stereo not given) | 1.12% [at 35.3 µM] (inactive)
CCOC(=O)CC(=O)c1ccccc1 | -0.0244% (inactive)
C=CC(OCC)OCC | -3.42% (inactive)
Cc1ccc(S(=O)(=O)O)c(C)c1 | 3.04% (inactive)
CCOC(=O)c1ncn2c1CN(C)C(=O)c1cc(F)ccc1-2 | -3.19% [at 35.3 µM] (inactive)
O=C(O)Cc1cn(-c2ccccc2)nc1-c1ccc(Cl)cc1 | -3.54% [at 35.3 µM] (inactive)
CC(C)C[C@H](NC(=O)CNC(=O)[C@H](Cc1ccc(O)cc1)NC(=O)[C@H](CO)NC(=O)[C@H](Cc1c[nH]c2ccccc12)NC(=O)[C@H](Cc1cnc[nH]1)NC(=O)[C@@H]1CCC(=O)N1)C(=O)N[C@@H](CCCN=C(N)N)C(=O)N1CCC[C@H]1C(=O)NCC(N)=O (stereo in doubt) | -4.28% [at 35.3 µM] (inactive)
CCCC/C=C/C=C\C=O | 0.434% (inactive)
CCCCC(CC)COCCO (stereo not given) | 0.0197% (inactive)
C[Si](C)=O | -3.86% [at 6.97 µM] (inactive)
O=C(CCN1CCN(CCO)CC1)N1c2ccccc2Sc2ccc(C(F)(F)F)cc21 | 0.756% [at 35.3 µM] (inactive)
CCn1ccc(NS(=O)(=O)c2ccc(N)cc2)nc1=O | 2.46% [at 35.3 µM] (inactive)
Cc1cccc(C)c1NC(=O)c1ccccc1C(=O)O | 1.07% [at 35.3 µM] (inactive)
O=C(CCNNC(=O)c1ccncc1)NCc1ccccc1 | 0.596% [at 35.3 µM] (inactive)
CC1COc2ccccc2N1 (stereo not given) | -0.611% (inactive)
Cc1cc2cc3c(C)cc(=O)oc3c(C)c2o1 | 3.06% [at 35.3 µM] (inactive)
CC(N)C(=O)OC(C)(C)Cc1ccc(Cl)cc1 (stereo not given) | -1.04% [at 35.3 µM] (inactive)
